Assay results taken from the supplement of paper PMC10732440.
± gives the standard deviation of the averaged measurements.

System: Caenorhabditis elegans N2 infected with Nematocida parisii ERTm1
Experiment: progeny production relative to DMSO uninfected control; higher = more progeny despite microsporidia infection (inhibition of infection with low host toxicity)
Conditions: infection time 6 days
How it was run: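 In 96-well plates holding K-medium, E. coli OP50 and 15,000 N. parisii spores/μL, 100 wild-type C. elegans L1 larvae per well were exposed to compound at 100 μM or 40 μM in 1% DMSO for 6 days with shaking at 21°C. Worms were then stained with Rose Bengal, scanned and counted with WorMachine, with three runs per compound and dose. Each value is progeny production as a percentage of the spore-free vehicle condition, averaged over replicates.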

SMILES	progeny production (40 µM)	progeny production (100 µM)
COc1ccc(C)cc1NC(=O)c1ccc(S(=O)(=O)N2CCCCC2)cc1	7.49 ± 1.3%	19.4 ± 16%
CCc1cc(Cc2cnc(N)nc2N)cc2c1N(C)CCC2C (centres undefined)	11.7 ± 8.4%	4.65 ± 0.53%
Cc1onc(-c2ccccc2Cl)c1C(=O)N[C@@H]1C(=O)N2[C@@H]1SC(C)(C)[C@@H]2C(=O)O	2.76 ± 1.9%	19.1 ± 12%
O=C(Nc1ncc(Cc2cccc3ccccc23)s1)C1CCCCC1	8.93 ± 0.69%	13 ± 5.7%
O=C(NCc1ccc(F)cc1)c1c(O)c2ncccc2[nH]c1=O	5.38 ± 2.2%	16 ± 8.6%
CCCCCc1ccc(C(=O)NCCn2cc(CCCCCc3c[nH]c(N)n3)nn2)cc1	8.32 ± 7.4%	2.61 ± 1.4%
NCC(=O)Nc1ccc(-n2nc(C(F)(F)F)cc2-c2ccc3c(ccc4ccccc43)c2)cc1	4.52 ± 2.6%	11.9 ± 7%
O=C1[C@H](CC[C@H](O)c2ccc(F)cc2)[C@@H](c2ccc(O)cc2)N1c1ccc(F)cc1	6.94 ± 2.7%	21 ± 14%
Cc1nc(Nc2ccc(F)cc2)nc(N2CCc3ccccc3C2C)c1C (centres undefined)	2.7 ± 0.53%	20.9 ± 25%
CNC(=O)C1O[C@@H](n2cnc3c(NCc4cccc(I)c4)nc(Cl)nc32)[C@H](O)[C@@H]1O (some centres undefined)	5.42 ± 1.8%	12.6 ± 3.5%
CCCC(=O)OCCc1ccccc1	5.19 ± 1.8%	11.9 ± 12%
O=[N+]([O-])c1cn2c(n1)OC[C@@H](OCc1ccc(OC(F)(F)F)cc1)C2	7.03 ± 0.77%	11.4 ± 5.1%
Cc1ccccc1NC(=O)Nc1cccc([N+](=O)[O-])c1	4.55 ± 2.1%	13.8 ± 4.8%
CC(C)N(c1cc(-c2ccccc2)sc1C(=O)O)C(=O)[C@H]1CC[C@H](C)CC1	4.15 ± 1.8%	12.2 ± 7.8%
O=C(NC(=O)N1CCCc2ccccc21)c1cccc(Cl)c1	2.7 ± 0.83%	19.9 ± 14%
CCCCOC(=O)Nc1cc2nc(C3CCCCC3)[nH]c2cc1N(CC)CC	6.28 ± 3%	13.5 ± 8.2%
Cc1ccc(Oc2ccccc2-c2csc(N=C3NCCCN3)n2)c(C)c1	4.22 ± 1.2%	14.8 ± 12%
CCCCN1C[C@H](O)[C@@H](O)[C@H](O)[C@H]1CO	4.97 ± 3.5%	13.9 ± 3.7%
O=c1cc(NCCCN[C@@H]2CCOc3c(Br)cc(Br)cc32)[nH]c2ccsc12	5.52 ± 2.9%	8.91 ± 4%
[N-]=[N+]=N[C@H]1C[C@H](n2ccc(=O)[nH]c2=O)O[C@@H]1CO	4.8 ± 1.5%	11.5 ± 5.3%
Oc1cccc(C(Nc2nccs2)c2ccc3cccnc3c2O)c1 (centres undefined)	4.05 ± 2%	12.9 ± 2.9%

SMILES	progeny production (40 µM)	progeny production (100 µM)
CCCCc1ccc(S(=O)(=O)Nc2cc(C)on2)cc1	7.98 ± 1.1%	25 ± 22%
C[C@@H](NC(=O)c1ccccc1-c1ccccc1)B(O)O	3.09 ± 1.4%	21.8 ± 15%
COc1ccc2cc3[n+](cc2c1OCCN(CCn1cncn1)Cc1ccc(F)cc1F)CCc1cc2c(cc1-3)OCO2	5.91 ± 1.2%	17.3 ± 14%
O=C(c1cc(O)nc2ccccc12)N1CCN(c2ccccc2)CC1	5.44 ± 4.1%	9.85 ± 7.2%
NC[C@H]1O[C@H](O[C@H]2[C@H](O)[C@@H](O[C@H]3O[C@H](CO)[C@@H](O)[C@H](N)[C@H]3O)[C@H](N)C[C@@H]2N)[C@H](N)C[C@@H]1O	6.6 ± 2.4%	11.7 ± 16%
CN(C)c1[nH]c(=O)ncc1F	3.57 ± 3.5%	14.8 ± 7.8%
CSc1ccc2c(c1)C(N1CCN(C)CC1)Cc1ccccc1S2 (centres undefined)	5.75 ± 2.9%	13.9 ± 9%
CCCCc1ccc(-c2cc(C(=O)O)cc(-c3ccc(Cl)cc3)n2)cc1	5.13 ± 5.7%	9.87 ± 7.3%
CCc1nc2ccc(Cl)cn2c1C(=O)NCc1ccc(N2CCC(c3ccc(OC(F)(F)F)cc3)CC2)cc1	4.78 ± 2.6%	6.24 ± 4.5%
CCOC(=O)/C=C/[C@H](C[C@@H]1CCNC1=O)NC(=O)[C@@H](CC(=O)[C@@H](NC(=O)c1cc(C)on1)C(C)C)Cc1ccc(F)cc1	3.79 ± 1.2%	8.56 ± 4.7%
CC(N)C12CC3CC(CC(C3)C1)C2 (centres undefined)	3.85 ± 0.59%	6.21 ± 1.8%
C=CCN(C(=O)OCc1ccc([N+](=O)[O-])cc1)C1CCN(CC[C@](C)(CN(C)S(=O)(=O)c2ccccc2)c2ccccc2)CC1	3.88 ± 1.4%	5.72 ± 2.3%
Nc1nc(O)c(Br)c(-c2cccc(Cl)c2)n1	4.12 ± 0.52%	12.1 ± 5.2%
O=C(Nc1ccc(F)cc1)c1nn(-c2ccccc2)c(=O)cc1Cl	5.87 ± 3.4%	14 ± 9.4%
CC1CN(c2ncnc3c2c(-c2ccccc2)cn3-c2ccc(F)cc2)CC(C)O1 (centres undefined)	4.39 ± 1.6%	13.4 ± 13%
N#CCN1C(=O)COc2cc(F)c(N3C(=O)c4ccccc4C3=O)cc21	3.98 ± 0.99%	15.2 ± 12%
CC(C)/N=c1\cc2n(-c3ccc(Cl)cc3)c3ccccc3nc-2cc1Nc1ccc(Cl)cc1	5.08 ± 1.9%	9.5 ± 7.2%
O=C(Nc1[nH]c(=O)ncc1F)c1ccccc1	4.09 ± 0.71%	23.8 ± 20%
O=C(Nc1ccc(N2CCN(C(=O)c3ccccc3)CC2)cc1)c1ccc2c(c1)OCO2	5.03 ± 1.4%	15.6 ± 10%
O=C(Nc1ccc(-c2ccccc2)cc1)C1=C(O)C(Cc2ccccc2)OC1=O (centres undefined)	5.44 ± 3.9%	6.02 ± 4.2%
CC[C@@H]1C(=O)OC[C@@H]1Cc1cncn1C	4.59 ± 1.7%	11.8 ± 11%

SMILES	progeny production (40 µM)	progeny production (100 µM)
O=C(/C=C/n1cnc(-c2cc(C(F)(F)F)cc(C(F)(F)F)c2)n1)NNc1cnccn1	7.43 ± 4%	14.1 ± 2.6%
Oc1ccc(NCc2ccccc2OCc2ccccc2)cc1	5.72 ± 3.1%	8.25 ± 6.3%
COc1ccc(C[C@@H](C)[C@@H](C)Cc2ccc(OC)c(OC)c2)cc1OC	3.86 ± 0.4%	16 ± 4.1%
CCC[C@@H]1C[C@@H](C(=O)N[C@@H]([C@H]2O[C@H](SC)[C@H](O)[C@@H](O)[C@H]2O)[C@H](C)Cl)N(C)C1	6.74 ± 4.3%	7.36 ± 5.1%
Nc1nnc(-c2ccc(Cl)cc2)s1	5.44 ± 1.4%	16.3 ± 16%
C=C(C)n1c(=O)n(Cc2ccccc2C)c2ccccc21	6.26 ± 0.83%	14.5 ± 10%
COc1c(NC(=O)[C@H]2CC[C@@H](COc3ccc([N+](=O)[O-])cc3)CC2)c(F)cc2c(=O)c(C(=O)O)cn(C3CC3)c12	4.64 ± 2.9%	8.01 ± 7.4%
Cc1c[nH]c(=O)nc1NCc1ccccc1	7.05 ± 4.5%	8.45 ± 2.8%
CC[C@@]1(O)C(=O)OCc2c1cc1n(c2=O)Cc2cc3c([N+](=O)[O-])cccc3nc2-1	5.77 ± 1.9%	8.29 ± 3.3%
NC[C@H]1OB(O)c2c(OCCCO)cccc21	4.23 ± 2.7%	6.44 ± 4.8%
OCCCCn1cnc2c(O)nc(NCc3ccc(Cl)c(Cl)c3)nc21	4.76 ± 1.4%	10.6 ± 7.9%
CC1(C)CC(NC(=O)C(=O)Nc2ccc(Cl)cc2)CC(C)(C)N1	2.32 ± 0.043%	8.19 ± 5.5%
COc1cc(NS(=O)(=O)c2ccc(C)cc2)c2ncccc2c1	5.38 ± 2.2%	10.3 ± 3.9%
CN1CCN(Cc2ccc(-c3cnc4[nH]cc(-c5ccc6[nH]ccc6c5)c4c3)cc2)CC1	9.2 ± 4.8%	14.6 ± 5.6%
Cc1ccc(NC(=O)c2cc(Cl)ccc2O)cc1	8.65 ± 5.8%	8.35 ± 5.3%
CCc1cc(O)c(Oc2cccnc2N)cc1F	6.17 ± 3.4%	10.2 ± 5.5%
Cc1cc(O)c2c(c1)C(=O)c1c(I)c(O)c(I)c(O)c1C2=O	8.9 ± 5.8%	25.1 ± 5.2%
Cc1cc(C)n(O)c(=O)c1	1.95 ± 0.44%	14.8 ± 8.8%
O=C1c2cccc3cccc(c23)C(=O)N1CC1CO1 (centres undefined)	7.39 ± 4.7%	44.9 ± 30%
N=C(N)NCCCCC(=O)Nc1cc(C(F)(F)F)cc(NC(=O)c2cc(C(=O)Nc3cc(C(F)(F)F)cc(NC(=O)CCCCNC(=N)N)c3O[C@@H]3CCNC3)ncn2)c1O[C@@H]1CCNC1	7.1 ± 7.2%	3.98 ± 2.8%
O=C(CC1Sc2ncnn2C1=O)Nc1ccc(Br)cc1 (centres undefined)	6.82 ± 1.8%	21.6 ± 10%

SMILES	progeny production (40 µM)	progeny production (100 µM)
O=C(Nc1ccc(Cl)c(C(F)(F)F)c1)C(CCCl)C(=O)Nc1ccc(Cl)c(C(F)(F)F)c1	7.13 ± 2.7%	8.04 ± 5.6%
C=CCc1cc(Cc2cnc(N)nc2N)cc(OC)c1O	3.9 ± 1.6%	12.4 ± 5.1%
Cc1ncc([N+](=O)[O-])n1CC(O)CN1CCOCC1 (centres undefined)	9.17 ± 4.5%	12.3 ± 8.3%
CC(C)Nc1ncnc2c1cnn2-c1ccc(Cl)cc1	8.31 ± 1.1%	4.15 ± 2.5%
CCCCCOc1ccc(/C=C2\Oc3c(ccc(O)c3O)C2=O)c(O)c1	2.87 ± 0.23%	11.2 ± 7%
O=C(CCCC(F)(F)F)N1CCC(c2nc(-c3nccs3)no2)CC1	5.21 ± 1.1%	8.6 ± 8.7%
CN(O)C(=O)c1cc2c(CN3CCC[C@H]3C(N)=O)cn(Cc3ccc(F)cc3)c2cn1	3.84 ± 1.6%	11.1 ± 4.5%
O=[N+]([O-])c1ccc2c(CCc3c[nH]c4ccccc34)c[nH]c2c1	8.93 ± 1.7%	35.7 ± 12%
CC(C)(C)OC(=O)NCc1ccc(C(=O)N[C@H]2CCOC2=O)cc1	5.57 ± 4.2%	24.3 ± 18%
NC(=O)C(c1ccccc1)(c1ccccc1)[C@H]1CCCN(CCc2ccc3c(c2)CCO3)C1	7.34 ± 0.47%	15.2 ± 18%
Cc1ncc([N+](=O)[O-])n1CC(C)O (centres undefined)	7.4 ± 3.9%	7.52 ± 8.6%
COc1cc(NC(=O)CN2C(=O)NC(c3ccccc3)(c3ccccc3)C2=O)cc(OC)c1	3.5 ± 1%	15.8 ± 11%
Cc1cc(Nc2ccc(F)cc2)nc(SCc2nc3ccccc3[nH]2)n1	3.08 ± 0.71%	16.7 ± 14%
C[C@H]1[C@@H](c2cccc(C(F)(F)F)c2)OC(=O)N1C(=O)NCc1cncc2ccccc12	2.28 ± 1.4%	7.48 ± 6.2%
O=C(NCCN1CCCCC1)c1cccc(C(F)(F)F)c1	5.09 ± 1.5%	18.2 ± 16%
NC(=O)c1[nH]c2ccc(S(N)(=O)=O)cc2c1-c1ccccc1	4.85 ± 2.6%	6.59 ± 2.8%
CCN(CC)S(=O)(=O)c1ccc(Cl)c(C(=O)Nc2sc3c(c2C#N)CCCC3)c1	6.31 ± 2.1%	31.3 ± 22%
CCOC(=O)N[C@@H]1CC[C@@H]2[C@@H](C1)C[C@H]1C(=O)O[C@H](C)[C@H]1[C@H]2/C=C/c1ccc(-c2cccc(F)c2)cn1	4.47 ± 3.1%	9.38 ± 3.8%
CN1CCN(c2ccc3[nH]c(-c4ccc5[nH]c(-c6ccc(O)cc6)nc5c4)nc3c2)CC1	6.36 ± 1.4%	15.4 ± 12%
